Measurements published in the supplement of paper PMC9492666.
Where a name gives a salt, the structure may show the parent alone.

test system: HCC1937; test: relative cell viability, compound + RSL3, vs DMSO (fraction of DMSO control); higher = less growth inhibition; settings: 72 h
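Also: breast cancer cell viability read out with the CCK-8 kit after co-treatment of each compound with the ferroptosis inducer RSL3.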

Compared with `C[C@H]1N=C(N(C)C)N=C(N)N1` [Imeglimin hydrochloride] + COC(=O)c1ccc([C@H]2c3[nH]c4ccccc4c3C[C@H](C(=O)OC)N2C(=O)CCl)cc1 [RSL3], `COc1cc(N(C)C)cc(CN(C)CCc2ccc([N+](=O)[O-])cc2)c1O` [CDC25 Phosphatase Inhibitor I] + COC(=O)c1ccc([C@H]2c3[nH]c4ccccc4c3C[C@H](C(=O)OC)N2C(=O)CCl)cc1 [RSL3] is lower in relative cell viability: 0.504 for the first, 0.454 for the second.

Going from `CSc1ccc(C(=O)/C=C/c2cc(C)c(OC(C)(C)C(=O)O)c(C)c2)cc1` [Elafibranor] + COC(=O)c1ccc([C@H]2c3[nH]c4ccccc4c3C[C@H](C(=O)OC)N2C(=O)CCl)cc1 [RSL3] to `CCC(C)(Oc1ccc(C2(c3ccc(OC(C)(CC)C(=O)O)cc3)CCCCC2)cc1)C(=O)O` (configuration not stated) [Clinofibrate] + COC(=O)c1ccc([C@H]2c3[nH]c4ccccc4c3C[C@H](C(=O)OC)N2C(=O)CCl)cc1 [RSL3], the relative cell viability falls from 0.83 to 0.561.

First: COC(=O)N(CC(=O)O)Cc1cccc(OCc2nc(-c3ccc(Cl)cc3)oc2C)c1 + COC(=O)c1ccc([C@H]2c3[nH]c4ccccc4c3C[C@H](C(=O)OC)N2C(=O)CCl)cc1 [RSL3]
Second: Cn1nc(C(=O)N(Cc2ccccc2)Cc2ccc(C(=O)O)cc2)c2c1-c1cc(Cl)ccc1OC2 [Nidufexor] + COC(=O)c1ccc([C@H]2c3[nH]c4ccccc4c3C[C@H](C(=O)OC)N2C(=O)CCl)cc1 [RSL3]
The relative cell viability of the first is higher: 0.538 for the first, 0.488 for the second.

First: CCOC(=O)C(C)(C)Oc1ccc(Cl)cc1 [Clofibrate] + COC(=O)c1ccc([C@H]2c3[nH]c4ccccc4c3C[C@H](C(=O)OC)N2C(=O)CCl)cc1 [RSL3]
Second: CCNC1(C(N)=O)CCN(c2ncnc3c2nc(-c2ccccc2Cl)n3-c2ccc(Cl)cc2)CC1 [Otenabant] + COC(=O)c1ccc([C@H]2c3[nH]c4ccccc4c3C[C@H](C(=O)OC)N2C(=O)CCl)cc1 [RSL3]
The relative cell viability of the first is higher: 0.728 for the first, 0.659 for the second.

First: CC(C)c1nc(N(C)S(C)(=O)=O)nc(-c2ccc(F)cc2)c1/C=C/[C@@H](O)C[C@@H](O)CC(=O)O [Rosuvastatin] + COC(=O)c1ccc([C@H]2c3[nH]c4ccccc4c3C[C@H](C(=O)OC)N2C(=O)CCl)cc1 [RSL3]
Second: CCCc1cc(-c2nc(-c3ccc(NS(C)(=O)=O)cc3)cs2)ccn1 + COC(=O)c1ccc([C@H]2c3[nH]c4ccccc4c3C[C@H](C(=O)OC)N2C(=O)CCl)cc1 [RSL3]
The relative cell viability of the first is higher: 0.54 for the first, 0.322 for the second.

First: O=C(O)C(=O)Nc1sc2c(c1C(=O)O)CCNC2 + COC(=O)c1ccc([C@H]2c3[nH]c4ccccc4c3C[C@H](C(=O)OC)N2C(=O)CCl)cc1 [RSL3]
Second: CC(C)C1=CC2=CC[C@@H]3[C@](C)(CCC[C@@]3(C)C(=O)O)[C@H]2CC1 [Abietic Acid] + COC(=O)c1ccc([C@H]2c3[nH]c4ccccc4c3C[C@H](C(=O)OC)N2C(=O)CCl)cc1 [RSL3]
The relative cell viability of the first is lower: 0.541 for the first, 0.586 for the second.

First: Cc1nc2ccc(C(=O)N3CCC4(CC3)CC(=O)c3c(cnn3C(C)C)C4)cc2[nH]1 + COC(=O)c1ccc([C@H]2c3[nH]c4ccccc4c3C[C@H](C(=O)OC)N2C(=O)CCl)cc1 [RSL3]
Second: c1ccc([C@H]2CN3CCSC3=N2)cc1 [Levamisole hydrochloride] + COC(=O)c1ccc([C@H]2c3[nH]c4ccccc4c3C[C@H](C(=O)OC)N2C(=O)CCl)cc1 [RSL3]
The relative cell viability of the first is lower: 0.402 for the first, 0.704 for the second.

Compared with `CC(C)(C)NC(=O)[C@H]1CC[C@H]2[C@@H]3CC[C@H]4NC(=O)C=C[C@]4(C)[C@H]3CC[C@]12C` [Finasteride] + COC(=O)c1ccc([C@H]2c3[nH]c4ccccc4c3C[C@H](C(=O)OC)N2C(=O)CCl)cc1 [RSL3], `CC1=C(/C=C/C(C)=C/C=C/C(C)=C/C=C/C=C(C)/C=C/C=C(C)/C=C/C2=C(C)C(=O)[C@@H](O)CC2(C)C)C(C)(C)C[C@H](O)C1=O` [Astaxanthin] + COC(=O)c1ccc([C@H]2c3[nH]c4ccccc4c3C[C@H](C(=O)OC)N2C(=O)CCl)cc1 [RSL3] is lower in relative cell viability: 0.885 for the first, 0.562 for the second.

For `CC(C)OC(=O)C(C(=O)OC(C)C)=C1SC=CS1` [Malotilate] + COC(=O)c1ccc([C@H]2c3[nH]c4ccccc4c3C[C@H](C(=O)OC)N2C(=O)CCl)cc1 [RSL3], the relative cell viability was 0.337.
